Screening data from PubChem BioAssay.
ALDH1A1 block – qHTS Assay for Inhibitors of Aldehyde Dehydrogenase 1 (ALDH1A1) | Purified ALDH1A1, NADH fluorescence, propionaldehyde substrate | Aldehyde dehydrogenase 1A1 (Homo sapiens), P00352 | actives 7.3% (n = 220,000) | Potency, µM (titrated, usually from 75.3 µM), hits mostly inhibitors | AID 1030, 2008; active means well fitted inhibition curve with a large enough effect, not every such curve was filed as active; inconclusive means small, poorly fitted or top-dose-only effect, or another doubt; inactive means no such curve, though single readings can be large or run the other way
IMPase Li cell – qHTS Assay for Identifying the Cell-Membrane Permeable IMPase Inhibitors: Potentiation with Lithium. AID 1457, 2008. actives 0.35% (n = 210,000). Potency, µM (titrated, usually from 59.4 µM), most hits filed as inhibitors. CHO-M1 cells, IP1 TR-FRET (IP-One), carbachol + lithium;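 further: IP1 builds up when IMPase is blocked and the TR-FRET signal falls; nearly all actives have a fitted effect of over 50% in size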
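Steps: plate 2000 CHO-M1 cells per well and culture 16–30 h; add compound and lithium; incubate 30 min, 37C; add d2-IP1 tracer and Eu cryptate anti-IP1 antibody in lysis buffer; read after 10 min at room temperature.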
ALOX12 inhib – qHTS Assay for Inhibitors of 12-hLO (12-human lipoxygenase); actives 0.12% (n = 150,000); Polyunsaturated fatty acid lipoxygenase ALOX12 (Homo sapiens), P18054; Potency, µM (top dose mostly 57.1 µM), actives largely listed as inhibitors; AID 1452, 2008; purified 12-hLO, xylenol orange hydroperoxide absorbance; further: nearly all actives have a fitted effect of over 55% in size
Target sequence (P18054 whole entry, looked up): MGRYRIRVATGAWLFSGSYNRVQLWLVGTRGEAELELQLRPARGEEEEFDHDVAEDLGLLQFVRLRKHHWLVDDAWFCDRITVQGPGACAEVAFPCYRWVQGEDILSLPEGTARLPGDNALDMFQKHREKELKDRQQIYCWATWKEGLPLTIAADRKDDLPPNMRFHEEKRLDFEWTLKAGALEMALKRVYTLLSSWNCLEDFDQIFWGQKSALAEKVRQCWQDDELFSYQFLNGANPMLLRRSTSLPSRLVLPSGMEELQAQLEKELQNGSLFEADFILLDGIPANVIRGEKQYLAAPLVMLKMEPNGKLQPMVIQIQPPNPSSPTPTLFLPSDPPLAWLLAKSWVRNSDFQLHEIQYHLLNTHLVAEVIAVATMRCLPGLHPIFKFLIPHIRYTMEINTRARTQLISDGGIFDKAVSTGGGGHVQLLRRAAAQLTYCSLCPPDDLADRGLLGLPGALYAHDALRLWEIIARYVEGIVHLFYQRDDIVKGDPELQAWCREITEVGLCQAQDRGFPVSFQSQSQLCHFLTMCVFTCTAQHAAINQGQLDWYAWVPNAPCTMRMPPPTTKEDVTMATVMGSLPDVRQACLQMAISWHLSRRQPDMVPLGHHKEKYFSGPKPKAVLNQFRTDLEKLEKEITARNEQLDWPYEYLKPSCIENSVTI
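Purified human 12hLO (150 nM final) was preincubated with compounds for 15 min at room temperature in 25 mM Hepes pH 7.0, 0.01% Triton X-100, then reacted with 40 uM arachidonic acid for 30 min. Hydroperoxide was detected with ferrous iron/xylenol orange.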
PNC assembly inh – High Content Assay for Compounds that inhibit the Assembly of the Perinucleolar Compartment; actives 3.1% (n = 140,000); activity change (PNC), negative = inhibition, % at 10 µM; PC3M PTB-GFP, PNC prevalence imaging, 16 h; stronger effect = lower value;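 active means readout at or below -70, meaning at least 70% loss of cells showing the perinucleolar compartment, a nuclear body marking cancer cells; inconclusive means readout between -30 and a set limit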
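Read-out is percentage of cells bearing a perinucleolar compartment, from automated 20x imaging of fixed, Hoechst-stained PC3M PTB-GFP cells. Cells were seeded 4 h, then exposed 16 h to compound (23 nl of library stock) in duplicate plates.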
IMPase cell inh – qHTS Assay for Identifying the Cell-Membrane Permeable IMPase Inhibitors. Inositol monophosphatase 1 (Rattus norvegicus), P97697. AID 901, 2007. 120,000 tested, under 10 active. inhibition (IP1 accumulation), % at 46.1 µM. CHO-M1 cells, IP1 accumulation, HTRF TR-FRET ratio; active means well fitted curve in the direction sought with a large enough effect in the signal ratio, not every such curve was filed as active; inconclusive means small, poorly fitted or top-dose-only effect, or a change in a side signal; inactive means no such curve, though single readings can be large or run the other way; the % refers to the signal ratio;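 further: cells stimulated with carbachol in lithium chloride buffer; higher means more IMPase inhibition seen as more IP1 and lower FRET ratio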
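Carbachol-driven Gq signalling in CHO-M1 cells (2000/well) generates IP1. Compounds that block IMPase raise IP1 and so reduce the FRET signal from Eu-anti-IP1 and d2-IP1 after a 10 min room-temperature lysis.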
HPGD block – qHTS Assay for Inhibitors of HPGD (15-Hydroxyprostaglandin Dehydrogenase) | purified HPGD, NADH fluorescence kinetic, PGE2 substrate | Potency, µM, actives largely listed as inhibitors | actives 4.3% (n = 150,000) | AID 894, 2007; active means well fitted inhibition curve with a large enough effect, not every such curve was filed as active; inconclusive means small, poorly fitted or top-dose-only effect, or another doubt; inactive means no such curve, though single readings can be large or run the other way
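NADH formation kinetics: reaction with 30 uM PGE2 and 1 mM NAD+ (final), 20 nM enzyme, Tris-HCl pH 8 with Tween 20, after 15 min compound preincubation at room temperature. Fluorescence change, last versus first of five reads.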
Hits are given with their value; i = inactive; ? = inconclusive; nt = not tested or not shown; [ ] = dose if it differs, or a comment. This is a sample that favours compounds with a hit; in the whole collection about 11% have one here. Unless noted, the call rests on the fitted dose curve; in most records, active means well fitted curve in the direction sought with a large enough effect; inconclusive means small, poorly fitted or top-dose-only effect, or another doubt; inactive means no such curve, though single readings can be large; an effect the other way counts as inactive or inconclusive.

SMILES	ALDH1A1 block	IMPase Li cell	ALOX12 inhib	PNC assembly inh	IMPase cell inh	HPGD block
CCCCCN1C(C(=O)c2ccccc2)=C(NC(=O)c2ccccc2Cl)c2ccccc2S1(=O)=O	nt	nt	nt	nt	i	nt
CC(C)COC(=O)NCC12C=CC(O1)C1C(=O)N(c3ccc(Cl)cc3)C(=O)C12 (stereo not drawn)	0.562µM	i	?	i	i	17.8µM
c1ccc2[nH]c(-c3cscn3)nc2c1	i	i	i	i	i	i
O=C(O)CCC(=O)N1N=C(c2c(-c3ccccc3)c3cc(Cl)ccc3[nH]c2=O)CC1c1ccccc1 (stereo not drawn)	i	i	nt	nt	nt	nt
CN1CCN(c2ncnc3ccc(-c4cccnc4)cc23)CC1	i	i	nt	nt	nt	nt
COc1ccc(OCCSc2nnc(Cc3cccc4ccccc34)n2N)cc1	?	i	i	?	nt	22.4µM
O=C(CSc1ccc2nnc(-c3ccc(F)cc3)n2n1)NCC1CCCO1 (stereo not drawn)	?	25µM	i	i	i	?
CCCCCCN(C(=O)CCCCCN1C(=O)NC(C2CCCCC2)C(C(=O)OCc2ccccc2)=C1C)C(C(=O)NCCCC)c1ccc(OCC(=O)OC)c(C(=O)OC)c1 (stereo not drawn)	28.2µM	i	i	nt	nt	i
CC(C)[C@@H](OCc1ccccc1)[C@H](C)CO/N=C1/[C@H]2OC2[C@@H](O)[C@H]2[C@H]1CCn1c(=O)n(-c3ccccc3)c(=O)n12 (stereo partly drawn)	i[13.5 µM]	nt	nt	nt	nt	nt
O=Nc1c(O)n(Cc2cccc(Cl)c2)c2ccccc12	?	i	i	?	i	i
Cc1cccc(-n2cc(-c3ccccc3)c3c(N4CCOCC4)ncnc32)c1	17.8µM	i	nt	nt	nt	nt
COc1ccc(Cl)cc1NC(=O)c1cn(C2CCCC2)c(=O)c2c1c1ccccc1n2C	nt	nt	nt	nt	i	nt
CCOc1cc(-c2cc(-c3ccc(C)cc3)nc(N)c2C#N)ccc1O	i	i	?	i	i	i
O=C(CSc1nnc(Cc2cccs2)n1C1CCCCC1)N1CCCc2ccccc21	3.5µM	i	i	?	i	i
O=C(CN1CCCN(S(=O)(=O)c2ccc(Br)s2)CC1)Nc1ccc(Cl)cc1	4.5µM	i	i	i	i	i
O=C1NN=C(CSc2n[nH]c(=S)s2)CS1	3.5µM	i	nt	nt	nt	nt
COc1ccc(CNC(=O)C(c2ccco2)N(C(=O)Cc2cccs2)c2cccnc2)cc1 (stereo not drawn)	i	i	nt	nt	nt	nt
CC(=O)c1cccc(NC(=S)NC(=O)c2ccc(C)cc2Cl)c1	8.9µM	i	nt	nt	nt	nt
CCNc1ncc2nc(C)c(=O)n(Cc3cccs3)c2n1	?	i	nt	nt	nt	nt
CC(C)(CO)[C@H](O)C(=O)NCCCO	i	i	i	nt	i	i
Cc1cccc(N2CCN(C(c3ccccc3)c3nnc(-c4ccccc4Cl)o3)CC2)c1C (stereo not drawn)	nt	nt	nt	nt	i	nt
O=c1cc(O)nc(SCc2ccc(Cl)cc2)[nH]1	i	i	i	i	i	i
COc1ccc(OC)c(NC(=O)c2cc3ccccc3o2)c1	?	i	i	i	i	?
CCOc1ccc(C2=Nn3c(nnc3-c3ccccc3OC)SC2)cc1	i	i	i	-86.1	i	i
COc1ccc(-n2c(SCC(=O)Nc3cc(C)on3)nc3c([nH]c4ccccc43)c2=O)cc1	?	5µM	nt	nt	nt	nt
SMILES	ALDH1A1 block	IMPase Li cell	ALOX12 inhib	PNC assembly inh	IMPase cell inh	HPGD block
CCCCC1(C)OC(=O)C(=Cc2ccc(SC)cc2)C(=O)O1 (stereo not drawn)	?	i	nt	nt	nt	nt
Cc1ccc(S(=O)(=O)NCC(C)NS(=O)(=O)c2ccc(C)cc2)cc1 (stereo not drawn)	0.4µM	i	i	?	i	i
C/C(=N\NC(=O)c1ccc(COc2ccccc2)cc1)c1ccncc1	25µM	i	nt	nt	nt	nt
COc1ccc(C(C)=O)cc1CSc1nc2cc(C(=O)O)ccc2c(=O)n1Cc1ccccc1	20µM	i	i	?	nt	?
C[C@H](CCC(=O)O)[C@H]1CC[C@@H]2[C@@H]3CC[C@H]4C[C@@H](O)CC[C@@]4(C)[C@@H]3C[C@H](O)[C@@]21C	i[13.5 µM]	i	i[11.4 µM]	nt	nt	i
CCC(=O)NC(=S)Nc1ccccc1C(=O)NC1CCCCC1	i	i	i	i	nt	i
COc1ccc(/C=C2\NC(=S)N(CC3CCCO3)C2=O)c(OC)c1C (stereo not drawn)	0.447µM	i	i	i	i	i
O=C(COc1ccccc1)N1CCN(c2ncnc3c2cnn3-c2ccccc2)CC1	7.08µM	i	i	-97.1	i	i
CCN(CC)S(=O)(=O)c1ccc(N)cc1	i	i	nt	nt	nt	nt
Cc1ccc(-c2nc(N3CCOCC3)sc2C(=O)N2CCOCC2)cc1	20µM	i	i	i	nt	i
CC(C)NC(=S)N=Nc1c(O)[nH]c2ccc([N+](=O)[O-])cc12	10µM	i	nt	nt	nt	nt
CC(=O)Nc1ccc(S(=O)(=O)Nc2nc3ccccc3s2)cc1	i	i	i	i	i	i
O=c1c(-c2ccnn2-c2cccc(Cl)c2)cnc2n1CCS2	i	i	i	-81	i	i
c1cncc(-c2cc(NCc3cccs3)ncn2)c1	i	i	nt	nt	nt	nt
CCn1nnnc1SCC(=O)Nc1ccc(OC)cc1	i	i	i	-100	i	i
O=C(O)C1C(C(=O)O)C(C(=O)O)C1C(=O)O (stereo not drawn)	i[13.5 µM]	i	i[11.4 µM]	nt	nt	i
COc1ccc(Nc2ncnc3c2cnn3Cc2ccccc2)cc1OC	8.9µM	nt	i	i	i	nt
CCCc1ccc(C(=O)CCC(=O)O)cc1	i	i	i	-96	i	i
CN(C(=O)CCl)C1CCCc2ccccc21 (stereo not drawn)	0.4µM	i	nt	nt	nt	nt
CN(CC(=O)NC1CCCc2ccccc21)C1CCCCC1 (stereo not drawn)	?	i	nt	nt	nt	nt
CC(=O)c1cccc(NC(=S)NC(=O)c2ccc(Br)cc2)c1	i	i	i	i	nt	i
Cc1cccc(-c2nc(CS(=O)CC(=O)N3CCCCC3)c(C)o2)c1 (stereo not drawn)	i	i	i	i	i	i
CCOC(=O)C(=NCCCN(C)C)NNc1ccc(Br)cc1	?	i	i	i	nt	i
COc1ccc(/C=C/C(=O)Nc2sc3c(c2C(=O)NCc2cccnc2)CCCC3)cc1	3.98µM	i	i	i	i	?
O=C(Nc1ccc(Cn2cccn2)cc1)c1ccc(COc2ccc(Br)cc2)cc1	i	i	i	?	i	i
Cc1ccc(OCCOc2ccc(Br)cc2)c([N+](=O)[O-])n1	?	i	i	i	nt	10µM
CCN(CC)C[C@@H](O)CN1CCCCc2nc(C)c(C)cc21	i[13.5 µM]	nt	nt	nt	nt	nt
O=C(c1cc2nc(-c3cccs3)cc(C(F)(F)F)n2n1)N1CCCc2ccccc21	i	i	i	i	i	14µM
COc1cc(Cl)c(C)cc1NC(=S)NN	11µM	i	nt	nt	nt	nt
